Assay [1] deals with Thyrotropin-releasing hormone receptor (Homo sapiens) (UniProt P34981). Description: qHTS assay to identify small molecule agonists of the thyrotropin-releasing hormone receptor (TRHR) signaling pathway (AID 1346891; calls by dose curve; further: series mostly up to about 58 µM). The method, boiled down:
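TRHR-expressing HEK293 cells were plated 18 h at 37 °C/5% CO2, loaded with calcium dye 2 h at 37 °C, then given compound in DMSO; fluorescence was read kinetically for 3 min at 1 s intervals.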
For orientation: In qHTS, concentration-response curves come from the screen itself.

The nature of assay [2]: Caspase-3/7 induction in CHO-K1 cells by small molecules, qHTS assay (AID 1346980). Further: nearly all actives have a fitted effect of over 15% in size. The method, boiled down:
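Wild-type cells were seeded at 1,500 per well and settled 5 hr at 37 C, 5% CO2, then exposed to DMSO-dissolved compounds for 17 hr. Caspase-Glo 3/7 reagent was added, and luminescence was read after 30min at room temperature.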

The nature of assay [3]: Caspase-3/7 induction in HepG2 cells by small molecules, qHTS cell viability counter screen (AID 1346981). Further: nearly all actives have a fitted effect of over 30% in size. Further: potency means the concentration at half of the fitted maximal effect. In short, it runs like this: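 HepG2, WT, 2,000 cells/well; 5 hr pre-incubation 37 C/5% CO2; compound pin-transferred from DMSO; 16 hr exposure; CellTiter-Fluor, 1 hr; fluorescence read.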
Assay [4] has as its target Nuclear receptor subfamily 1 group I member 2 (Homo sapiens) (UniProt O75469). The assay can be described thus: Human pregnane X receptor (PXR) small molecule agonists, qHTS assay (AID 1346982). Further: nearly all actives have a fitted effect of over 35% in size. Further: potency means the concentration at half of the fitted maximal effect. In short, it runs like this: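 Luciferase signal from ONE-Glo (30 min, room temperature) measured activation of hPXR-driven CYP3A4 reporter expression in PXR-Luc HepG2 cells treated with compounds for 24 hr at 37 C.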

Assay [5] concerns the target Cytochrome P450 2D6 (Homo sapiens) (UniProt P10635). Description: Cytochrome P450 Family 2 Subfamily D Member 6 (CYP2D6) small molecule antagonists: luciferase reporter qHTS assay (AID 1671196). Further: nearly all actives have a fitted effect of over 50% in size. Further: potency means the concentration at half of the fitted maximal effect. In short, it runs like this: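 Read-out is luminescence from luciferin formed by CYP2D6 turnover of a proluciferin substrate, recorded as relative luminescence units. Reactions ran 1 h at room temperature after NADPH regeneration solution was added.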
In general terms: In a reporter assay the amount or activity of a reporter protein is the signal.

Assay [6] addresses Cytochrome P450 2C19 (Homo sapiens) (UniProt P33261). The assay can be described thus: Cytochrome P450 Family 2 Subfamily C Member 19 (CYP2C19) small molecule antagonists: luciferase reporter qHTS assay (AID 1671197). Further: nearly all actives have a fitted effect of over 65% in size. Further: potency means the concentration at half of the fitted maximal effect. In short, it runs like this: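 Relative luminescence units recorded 20 min after the detection reagent stopped a 1 h, 37C CYP2C19 reaction on proluciferin substrate, which was started by NADPH regeneration following 10 min room-temperature compound preincubation; ketoconazole positive control.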

Assay [7] addresses Cytochrome P450 1A2 (Homo sapiens) (UniProt P05177). The assay can be described thus: Cytochrome P450 Family 1 Subfamily A Member 2 (CYP1A2) small molecule antagonists: luciferase reporter qHTS assay (AID 1671199). Further: nearly all actives have a fitted effect of over 50% in size. Further: potency means the concentration at half of the fitted maximal effect. The method, boiled down:
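P450-Glo CYP1A2, 1536-well qHTS: enzyme/proluciferin substrate + cpd (DMSO), 10 min RT; NADPH regen, 1 h RT; detection reagent, 20 min; luminescence, RLU.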

Assay [8] is described as follows: Human pregnane X receptor (PXR) small molecule agonists, qHTS cell viability counter screen (AID 1346977). Further: nearly all actives have a fitted effect of over 50% in size. Further: potency means the concentration at half of the fitted maximal effect. The method, boiled down:
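PXR-Luc HepG2 cells in medium with 5% charcoal-stripped FBS were pre-incubated 5hr, then exposed to compounds for 24hr at 37C. Viability was read in the same wells by CellTiter-Fluor fluorescence, reagent added after 23hr with a 1hr incubation.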

Assay [9] is described as follows: Caspase-3/7 induction in HepG2 cells by small molecules, qHTS assay (AID 1346978). Further: nearly all actives have a fitted effect of over 15% in size. The method, boiled down: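 Wild-type HepG2 cells (2,000/well) were settled 5 h at 37 C, 5% CO2, then exposed to compounds in DMSO for 17 h. Caspase-3/7 activity was read by luminescence 30 min after adding Caspase-Glo 3/7 reagent at room temperature.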
Assay [10] can be described thus: Caspase-3/7 induction in CHO-K1 cells by small molecules, qHTS cell viability counter screen (AID 1346979). Further: nearly all actives have a fitted effect of over 35% in size. Further: potency means the concentration at half of the fitted maximal effect. The method, boiled down:
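Wild-type CHO-K1 cells were seeded at 1,500 per well, rested 5hr at 37 C, then exposed to compounds in DMSO. After 16hr, CellTiter-Fluor reagent was added and fluorescence read 1hr later as the viability measure.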

Assay [11] has as its target Nuclear receptor subfamily 1 group I member 2 (Rattus norvegicus) (UniProt Q9R1A7). The assay can be described thus: Rat pregnane X receptor (rPXR) activation by small molecules, qHTS assay (AID 1346983). Further: nearly all actives have a fitted effect of over 20% in size. The settings on record: rPXR luciferase reporter cells, One-Glo luminescence, 24 h; max activation: hits give high values. In short, it runs like this: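 Cell-based rPXR luciferase reporter assay, 2,000 cells per well, rested 5hr at 37 C before compound addition in DMSO, then 24 hr at 37 C. One-Glo reagent was added and luminescence read after 30 min at room temperature.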

Assay [12] addresses Nuclear receptor subfamily 1 group I member 2 (Homo sapiens) (UniProt O75469). Description: CYP3A4 induction through human pregnane X receptor (PXR) by small molecules, qHTS assay (AID 1346984). Further: nearly all actives have a fitted effect of over 40% in size. In short, it runs like this:
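Luminescence readout: luciferase signal after One-Glo (30 min, room temperature), following 3 h at 37C with 3uM final Luciferin-IPA P450 substrate. Cells were DPX-2 (HepG2, PXR/CYP3A4-luc co-transfected) dosed for 24 h.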

For assay [13] the target is unchanged. The assay can be described thus: Human pregnane X receptor (PXR) activation by small molecules, qHTS assay (AID 1346985). Further: nearly all actives have a fitted effect of over 40% in size. Further: potency means the concentration at half of the fitted maximal effect. In short, it runs like this:
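DPX-2 cells (HepG2 co-transfected with a PXR response element and a CYP3A4-promoter luciferase construct) were seeded at 2,000 per well, rested 5 hr at 37C, then exposed to DMSO-dissolved compounds for 24 hr. Activation was read as luciferase luminescence.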

The target in assay [14] is Cytochrome P450 2C9 (Homo sapiens) (UniProt P11712). Description: Cytochrome P450 Family 2 Subfamily C Member 9 (CYP2C9) small molecule antagonists: luciferase reporter qHTS assay (AID 1671198). Further: nearly all actives have a fitted effect of over 50% in size. Further: potency means the concentration at half of the fitted maximal effect. The method, boiled down: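 CYP2C9 activity was measured with a P450-Glo proluciferin substrate. Enzyme–substrate mix was held with compound for 10 min at room temperature, then NADPH regeneration solution was added for 1 h at 37C. Luciferin product was read as luminescence.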

The target of assay [15] is Voltage-gated inwardly rectifying potassium channel KCNH2 (Homo sapiens) (UniProt Q12809). The assay can be described thus: Human Ether-a-go-go-Related Gene (hERG) channel small molecule antagonists: fluorescence cell-based qHTS assay (AID 1671200). Further: nearly all actives have a fitted effect of over 50% in size. Further: potency means the concentration at half of the fitted maximal effect. In short, it runs like this: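 U2OS cells expressing the channel were plated at 1000 cells/well, incubated overnight at 37 C, then loaded with FluxOR II thallium-sensitive dye for 1 h at room temperature in the dark, with a further 10 min at room temperature before stimulation.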
In general terms: The hERG channel carries a current that helps repolarise heart muscle cells.

Assay [16] deals with Cytochrome P450 3A4 (Homo sapiens) (UniProt P08684). Description: Cytochrome P450 Family 3 Subfamily A Member 4 (CYP3A4) small molecule antagonists: luciferase reporter qHTS assay (AID 1671201). The method, boiled down:
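P450-Glo CYP3A4 system with proluciferin substrate; compounds preincubated 10 min RT with enzyme-substrate mix, then NADPH regeneration added for 1 h RT. Detection reagent 20 min, luminescence read as relative luminescence units.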

Values joined by “and” are separate entries in the source; they are usually repeats but may differ in a detail not shown here. Identical values can stand only once. A number with no mark means an inactive call. Results filed as inconclusive are left out. Active and inactive are the calls of the source. Unless noted, the call rests on the fitted dose curve; in most records, active means well fitted curve in the direction sought with a large enough effect in the repeat runs; inconclusive means weak or mixed curves; inactive means no such curve, though single readings can be large; an effect the other way counts as inactive or inconclusive.
On the % scale 0 is the no-effect control and ±100 the full control effect.

Sequence of Voltage-gated inwardly rectifying potassium channel KCNH2 (Homo sapiens) (Q12809 whole entry, looked up): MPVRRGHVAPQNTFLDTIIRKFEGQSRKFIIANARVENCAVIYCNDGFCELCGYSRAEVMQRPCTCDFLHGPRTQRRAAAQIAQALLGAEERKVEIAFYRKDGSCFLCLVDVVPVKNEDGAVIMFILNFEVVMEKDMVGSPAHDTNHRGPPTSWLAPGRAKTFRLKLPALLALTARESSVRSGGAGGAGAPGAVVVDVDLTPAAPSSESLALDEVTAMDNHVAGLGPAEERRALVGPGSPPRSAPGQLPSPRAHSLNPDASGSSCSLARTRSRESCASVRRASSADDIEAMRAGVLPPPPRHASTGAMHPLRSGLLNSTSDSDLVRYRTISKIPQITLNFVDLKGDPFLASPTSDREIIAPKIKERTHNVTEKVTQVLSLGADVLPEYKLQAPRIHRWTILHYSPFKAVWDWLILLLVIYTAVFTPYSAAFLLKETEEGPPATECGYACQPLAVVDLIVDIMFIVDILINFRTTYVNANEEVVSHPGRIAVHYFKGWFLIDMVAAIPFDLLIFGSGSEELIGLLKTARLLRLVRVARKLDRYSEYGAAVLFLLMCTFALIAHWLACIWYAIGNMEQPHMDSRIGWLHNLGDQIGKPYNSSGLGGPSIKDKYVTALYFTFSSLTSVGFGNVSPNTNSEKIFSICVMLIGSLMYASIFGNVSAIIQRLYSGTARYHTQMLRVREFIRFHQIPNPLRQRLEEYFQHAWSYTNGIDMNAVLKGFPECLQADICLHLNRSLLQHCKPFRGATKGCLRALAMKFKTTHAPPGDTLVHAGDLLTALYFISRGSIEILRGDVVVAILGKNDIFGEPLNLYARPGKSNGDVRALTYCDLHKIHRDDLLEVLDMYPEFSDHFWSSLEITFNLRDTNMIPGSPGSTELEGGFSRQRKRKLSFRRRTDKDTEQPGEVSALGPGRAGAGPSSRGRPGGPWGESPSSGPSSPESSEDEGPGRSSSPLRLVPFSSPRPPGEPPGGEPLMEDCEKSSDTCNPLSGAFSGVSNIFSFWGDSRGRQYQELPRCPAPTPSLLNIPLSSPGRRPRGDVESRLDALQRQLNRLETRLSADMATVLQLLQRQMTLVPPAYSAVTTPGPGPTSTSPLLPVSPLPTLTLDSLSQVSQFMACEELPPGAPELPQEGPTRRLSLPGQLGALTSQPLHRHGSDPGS
Sequence of Cytochrome P450 2C19 (Homo sapiens) (P33261 whole entry, looked up): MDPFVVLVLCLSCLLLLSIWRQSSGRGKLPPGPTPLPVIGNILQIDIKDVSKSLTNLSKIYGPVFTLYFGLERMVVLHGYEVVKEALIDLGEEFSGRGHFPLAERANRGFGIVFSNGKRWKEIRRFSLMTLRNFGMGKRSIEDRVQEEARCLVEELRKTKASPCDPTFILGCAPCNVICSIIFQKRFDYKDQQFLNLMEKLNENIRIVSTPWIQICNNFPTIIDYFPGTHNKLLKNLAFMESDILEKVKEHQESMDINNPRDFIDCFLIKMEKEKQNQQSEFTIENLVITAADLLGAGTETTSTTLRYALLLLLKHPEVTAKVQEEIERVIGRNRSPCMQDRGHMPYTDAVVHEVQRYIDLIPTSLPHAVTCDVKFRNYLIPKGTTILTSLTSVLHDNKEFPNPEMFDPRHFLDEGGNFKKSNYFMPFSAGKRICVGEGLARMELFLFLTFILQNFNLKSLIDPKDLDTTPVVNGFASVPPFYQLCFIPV
Sequence of Nuclear receptor subfamily 1 group I member 2 (Rattus norvegicus) (Q9R1A7 whole entry, looked up): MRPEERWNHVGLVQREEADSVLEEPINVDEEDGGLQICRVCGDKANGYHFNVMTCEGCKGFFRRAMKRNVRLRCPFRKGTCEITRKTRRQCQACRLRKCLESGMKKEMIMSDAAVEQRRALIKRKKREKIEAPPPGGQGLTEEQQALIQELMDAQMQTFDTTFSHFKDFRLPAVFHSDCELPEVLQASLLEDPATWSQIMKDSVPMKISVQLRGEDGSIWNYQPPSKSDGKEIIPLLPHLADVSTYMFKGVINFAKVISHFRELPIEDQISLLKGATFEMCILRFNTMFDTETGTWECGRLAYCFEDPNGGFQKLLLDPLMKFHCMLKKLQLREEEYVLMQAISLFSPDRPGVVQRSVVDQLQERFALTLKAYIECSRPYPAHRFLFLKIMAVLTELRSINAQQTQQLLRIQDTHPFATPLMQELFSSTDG
Sequence of Nuclear receptor subfamily 1 group I member 2 (Homo sapiens) (O75469 whole entry, looked up): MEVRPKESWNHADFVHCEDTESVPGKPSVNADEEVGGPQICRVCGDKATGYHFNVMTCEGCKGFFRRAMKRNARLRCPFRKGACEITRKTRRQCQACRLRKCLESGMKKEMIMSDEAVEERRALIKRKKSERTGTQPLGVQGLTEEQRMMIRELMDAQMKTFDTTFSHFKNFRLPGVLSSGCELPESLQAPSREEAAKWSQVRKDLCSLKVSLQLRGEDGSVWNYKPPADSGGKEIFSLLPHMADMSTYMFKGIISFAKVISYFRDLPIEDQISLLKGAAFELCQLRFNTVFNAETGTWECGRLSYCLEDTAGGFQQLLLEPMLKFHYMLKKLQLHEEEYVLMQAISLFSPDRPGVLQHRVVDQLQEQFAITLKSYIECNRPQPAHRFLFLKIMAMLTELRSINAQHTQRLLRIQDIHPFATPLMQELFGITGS
Sequence of Cytochrome P450 2C9 (Homo sapiens) (P11712 whole entry, looked up): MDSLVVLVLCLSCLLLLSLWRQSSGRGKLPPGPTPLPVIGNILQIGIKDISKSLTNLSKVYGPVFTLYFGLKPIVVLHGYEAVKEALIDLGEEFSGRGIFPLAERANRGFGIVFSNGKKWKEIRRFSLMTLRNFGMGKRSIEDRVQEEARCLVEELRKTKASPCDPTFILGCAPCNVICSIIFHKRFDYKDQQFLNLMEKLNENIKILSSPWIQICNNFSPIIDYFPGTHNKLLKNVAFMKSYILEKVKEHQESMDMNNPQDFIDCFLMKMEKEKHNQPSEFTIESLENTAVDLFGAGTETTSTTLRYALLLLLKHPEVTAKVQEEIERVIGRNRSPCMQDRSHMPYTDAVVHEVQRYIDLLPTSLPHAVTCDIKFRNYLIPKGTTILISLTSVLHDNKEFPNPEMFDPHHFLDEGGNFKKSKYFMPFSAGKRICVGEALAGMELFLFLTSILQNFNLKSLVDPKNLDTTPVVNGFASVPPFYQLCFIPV
Sequence of Cytochrome P450 3A4 (Homo sapiens) (P08684 whole entry, looked up): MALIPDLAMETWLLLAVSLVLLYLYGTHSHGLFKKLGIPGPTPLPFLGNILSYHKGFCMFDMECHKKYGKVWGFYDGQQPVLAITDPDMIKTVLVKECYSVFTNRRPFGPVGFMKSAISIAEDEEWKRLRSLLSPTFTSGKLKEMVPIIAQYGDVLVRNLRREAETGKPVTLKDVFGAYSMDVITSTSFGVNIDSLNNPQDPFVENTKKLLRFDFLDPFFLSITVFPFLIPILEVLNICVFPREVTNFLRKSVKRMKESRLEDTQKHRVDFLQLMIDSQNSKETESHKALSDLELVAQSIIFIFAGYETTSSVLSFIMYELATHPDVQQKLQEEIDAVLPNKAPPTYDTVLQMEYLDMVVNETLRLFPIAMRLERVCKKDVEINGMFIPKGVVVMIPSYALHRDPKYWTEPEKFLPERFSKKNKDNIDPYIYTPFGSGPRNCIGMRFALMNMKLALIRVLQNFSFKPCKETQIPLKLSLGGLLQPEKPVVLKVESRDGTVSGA
Sequence of Cytochrome P450 2D6 (Homo sapiens) (P10635 whole entry, looked up): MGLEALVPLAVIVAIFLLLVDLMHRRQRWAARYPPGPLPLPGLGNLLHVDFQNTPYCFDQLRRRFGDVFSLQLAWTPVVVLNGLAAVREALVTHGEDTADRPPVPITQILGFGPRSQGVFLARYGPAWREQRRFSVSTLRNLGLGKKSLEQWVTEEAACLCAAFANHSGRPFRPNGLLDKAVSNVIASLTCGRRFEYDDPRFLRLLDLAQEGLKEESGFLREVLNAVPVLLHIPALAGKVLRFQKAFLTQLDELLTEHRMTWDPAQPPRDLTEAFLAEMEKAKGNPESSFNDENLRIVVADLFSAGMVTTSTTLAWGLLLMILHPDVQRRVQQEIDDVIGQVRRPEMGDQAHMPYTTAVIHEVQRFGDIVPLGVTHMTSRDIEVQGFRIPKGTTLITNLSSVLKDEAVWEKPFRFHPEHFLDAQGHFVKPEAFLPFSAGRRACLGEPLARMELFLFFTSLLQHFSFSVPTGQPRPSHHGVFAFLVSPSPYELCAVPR
Sequence of Cytochrome P450 1A2 (Homo sapiens) (P05177 whole entry, looked up): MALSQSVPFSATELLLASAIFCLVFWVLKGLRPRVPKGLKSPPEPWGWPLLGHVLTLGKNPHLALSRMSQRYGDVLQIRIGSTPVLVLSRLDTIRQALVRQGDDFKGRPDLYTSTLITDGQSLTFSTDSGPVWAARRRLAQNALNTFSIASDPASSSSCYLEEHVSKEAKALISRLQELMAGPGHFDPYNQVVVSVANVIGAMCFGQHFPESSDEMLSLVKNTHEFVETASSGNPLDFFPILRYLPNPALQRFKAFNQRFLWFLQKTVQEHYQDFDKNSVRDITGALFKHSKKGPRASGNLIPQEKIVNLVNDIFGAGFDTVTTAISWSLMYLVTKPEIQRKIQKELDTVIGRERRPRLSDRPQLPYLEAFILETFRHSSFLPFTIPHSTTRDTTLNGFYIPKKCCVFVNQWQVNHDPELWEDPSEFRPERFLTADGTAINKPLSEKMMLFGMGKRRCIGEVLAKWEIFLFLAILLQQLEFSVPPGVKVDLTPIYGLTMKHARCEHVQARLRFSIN
Sequence of Thyrotropin-releasing hormone receptor (Homo sapiens) (P34981 whole entry, looked up): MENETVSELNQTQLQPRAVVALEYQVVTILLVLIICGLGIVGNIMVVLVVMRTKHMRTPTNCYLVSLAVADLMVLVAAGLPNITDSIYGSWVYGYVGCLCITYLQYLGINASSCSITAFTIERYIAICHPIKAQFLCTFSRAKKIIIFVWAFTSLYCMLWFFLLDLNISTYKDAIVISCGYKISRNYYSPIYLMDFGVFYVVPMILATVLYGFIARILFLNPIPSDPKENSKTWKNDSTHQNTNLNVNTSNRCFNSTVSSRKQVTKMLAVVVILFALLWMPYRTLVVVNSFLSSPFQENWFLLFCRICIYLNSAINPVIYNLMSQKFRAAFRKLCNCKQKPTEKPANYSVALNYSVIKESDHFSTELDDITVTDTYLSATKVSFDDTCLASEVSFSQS

For `CN(C)CCOC1=Cc2ccccc2Sc2ccc(Cl)cc21`, the Potency result in [1], in [3], in assay [4] and in assay [6] was “inactive” each time. Moreover, in assay [2], the call was inactive. Moreover, the results for the Potency in assay [5] and in [7] were 4.36 µM (active) and 18.2 µM (active), respectively.

Take `CC(=O)OCC(=O)[C@H]1CC[C@H]2[C@@H]3CCC4=CC(=O)CC[C@]4(C)[C@H]3CC[C@]12C`: the Potency result in assay [8], in assay [9], in assay [10], in [3], in assay [4] and in [12] was “inactive” in each case. For the same compound, the Potency result in assay [13], in [7], in [15] and in [16] was “inactive” in each case. Besides, the outcome in [2] was inactive. Besides, the max activation in [11] was 2.69%. Moreover, the values for the Potency in assay [6] and in assay [14] were 9.77 µM (active) and 7.76 µM (active), respectively.

Regarding `CSc1ccc(Oc2ccc(S(N)(=O)=O)cc2CN(C)C)cc1C`, the Potency result in [1], in assay [9], in assay [3] and in assay [16] was “inactive” throughout. Further, in assay [2], the compound was classed as inactive. Besides, the Potency in [4] was 19.3 µM (active); in [6] it was 35.6 µM (active); in [7], 63.3 µM (active); in assay [15], 6.92 µM (active).

`CCNC(=O)N1CCN(CCCC(c2ccc(F)cc2)c2ccc(F)cc2)CC1`: the Potency in assay [8] was 13.3 µM (active); in assay [10] it was 26.6 µM (active); in [3], 29.8 µM (active); in assay [4] it was 26.6 µM (active); in assay [15], 0.107 µM (active). In addition, the Potency result in assay [9], in [12], in [13], in [7] and in [16] was “inactive” each time. Also, in [2], the call was inactive. Besides, the max activation in assay [11] is -17%.

`Cc1cnc(C)c(C)n1`: the Potency entry in [8], in [9], in [10], in assay [3], in assay [4] and in assay [5] was “inactive” in each case. In addition, the Potency result in assay [6], in [15] and in assay [16] was “inactive” throughout. For the same compound, in assay [2], the compound was classed as inactive.

Take `Cc1oncc1C(=O)Nc1ccc(C(F)(F)F)cc1`: the Potency result in [8], in [9], in [10], in assay [3], in [12] and in [15] was “inactive” in each case. Besides, the call in assay [2] was inactive. Further, the Potency in assay [4] is 12.2 µM (active) and 1.5 µM (active); in assay [13], 0.708 µM (active); in assay [5] it was 31.7 µM (active); in [6] it was 8.94 µM (active) and 8.71 µM (active); in assay [14] it was 25.2 µM (active) and 15.5 µM (active).

Take `O=C(O)c1cccnc1C(=O)O`: the Potency entry in [8], in [9], in assay [10], in [3], in [4] and in assay [5] was “inactive” each time. Further, the Potency result in assay [6], in assay [14], in assay [7], in assay [15] and in assay [16] was “inactive” in each case. In assay [2], the call was inactive.

On to `O=C(O)C(Cc1cc(I)c(O)c(I)c1)c1ccccc1` (stereo not given), for which the Potency entry in assay [8], in assay [9], in [10], in [3], in assay [4] and in [12] was “inactive” in each case. The Potency entry in assay [13], in assay [6], in assay [15] and in assay [16] was “inactive” throughout. In [2], the compound was classed as inactive. In addition, the max activation in [11] was -2.03%. Further, the Potency in assay [14] is 9.77 µM (active); in assay [7], 24.5 µM (active).

The record behind these values is PubChem BioAssay (Tox21).
